Laboratory results: PubChem BioAssay AID1159580 (chemical genetic matrix, 2015)
In all, about 5,500 compounds went through this assay and about 2,000 (36%) were called active. Roughly 18% stayed inconclusive and do not appear here. No stated cut-off is given here; in the data, active means normalized growth mostly below about 0.91 (no sharp cut-off); inconclusive means no clear call, values can overlap the other calls; inactive means mostly above about 0.92. The list shows a part of the results.

Test: chemical genetic growth profiling, strain panel (AID 1159580);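 further: tested at 20 µM; growth read once vehicle control cultures reached saturation at 30 °C; 1 = growth at the plate median or of vehicle wells; lower values mean less growth of the strain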
Conditions: growth OD

Measured: normalized growth

CC(C)CC(N(C)C)C1(c2ccc(Cl)cc2)CCC1 (configuration not stated)
inactive: S. cerevisiae deletion strains, locus YJR075W, strain HOC1, active compounds read low 0.995 | S. cerevisiae deletion strains, locus YKL009W, strain mrt4, active compounds read low 1.03 | S. cerevisiae deletion strains, locus YKL068W, active compounds read low 1.01 | S. cerevisiae deletion strains, locus YKL085W, strain MDH1 (second series), active compounds read low 1.01 | S. cerevisiae deletion strains, locus YKL085W, strain MDH1, active compounds read low 1.01 | S. cerevisiae deletion strains, locus YKL160W, strain elf1, active compounds read low 1.02 | S. cerevisiae deletion strains, locus YKL190W, strain CNB1, active compounds read low 0.997 | S. cerevisiae deletion strains, locus YKR001C, strain vps1, active compounds read low 1.02 | S. cerevisiae deletion strains, locus YKR026C, strain gcn3, active compounds read low 1.01 | S. cerevisiae deletion strains, locus YKR091W, strain srl3, active compounds read low 1.01 | S. cerevisiae deletion strains, locus YLL001W, strain dnm1, active compounds read low 1.01 | S. cerevisiae deletion strains, locus YLL026W, active compounds read low 1.01 | S. cerevisiae deletion strains, locus YLL041C, strain sdh2, active compounds read low 1 | S. cerevisiae deletion strains, locus YLR027C, strain aat2, active compounds read low 1.02 | S. cerevisiae deletion strains, locus YLR039C, strain RIC1, active compounds read low 1.13 | S. cerevisiae deletion strains, locus YLR058C, strain SHM2, active compounds read low 1.01 | S. cerevisiae deletion strains, locus YLR102C, strain apc9, active compounds read low 1.01 | S. cerevisiae deletion strains, locus YLR113W, strain HOG1, active compounds read low 0.995 | S. cerevisiae deletion strains, locus YLR221C, strain rsa3, active compounds read low 0.994 | S. cerevisiae deletion strains, locus YLR258W, strain gsy2, active compounds read low 1 | S. cerevisiae deletion strains, locus YLR262C, strain YPT6 (second series), active compounds read low 1.05 | S. cerevisiae deletion strains, locus YLR262C, strain YPT6, active compounds read low 1.11 | S. cerevisiae deletion strains, locus YLR268W, strain sec22, active compounds read low 1.02 | S. cerevisiae deletion strains, locus YLR320W, strain mms22, active compounds read low 0.989 | S. cerevisiae deletion strains, locus YLR330W, strain CHS5, active compounds read low 1 | S. cerevisiae deletion strains, locus YLR342W, strain FKS1 (second series), active compounds read low 1.01 | S. cerevisiae deletion strains, locus YLR342W, strain FKS1, active compounds read low 1.01 | S. cerevisiae deletion strains, locus YLR357W, strain rsc2, active compounds read low 1.01 | S. cerevisiae deletion strains, locus YLR370C, strain arc18, active compounds read low 1.01 | S. cerevisiae deletion strains, locus YLR371W, strain rom2, active compounds read low 1.01 | S. cerevisiae deletion strains, locus YLR384C, strain iki3, active compounds read low 1.02 | S. cerevisiae deletion strains, locus YLR418C, strain cdc73, active compounds read low 1.05 | S. cerevisiae deletion strains, locus YML016C, strain PPZ1, active compounds read low 1.02 | S. cerevisiae deletion strains, locus YML032C, strain rad52, active compounds read low 1.02 | S. cerevisiae deletion strains, locus YML120C, strain ndi1, active compounds read low 1.01 | S. cerevisiae deletion strains, locus YML124C, strain tub3, active compounds read low 1.01 | S. cerevisiae deletion strains, locus YMR058W, strain fet3, active compounds read low 1.01 | S. cerevisiae deletion strains, locus YMR078C, strain ctf18, active compounds read low 1.02 | S. cerevisiae deletion strains, locus YMR125W, strain sto1, active compounds read low 0.979 | S. cerevisiae deletion strains, locus YMR129W, active compounds read low 1.01 | S. cerevisiae deletion strains, locus YMR205C, strain PFK2, active compounds read low 1.01 | S. cerevisiae deletion strains, locus YMR223W, strain ubp8, active compounds read low 1.01 | S. cerevisiae deletion strains, locus YMR231W, strain pep5, active compounds read low 0.989 | S. cerevisiae deletion strains, locus YMR263W, strain SAP30, active compounds read low 0.999 | S. cerevisiae deletion strains, locus YMR307W, strain GAS1, active compounds read low 1.01 | S. cerevisiae deletion strains, locus YNL067W, strain RPL9B, active compounds read low 0.992 | S. cerevisiae deletion strains, locus YNL071W, strain lat1, active compounds read low 1.01 | S. cerevisiae deletion strains, locus YNL128W, strain TEP1, active compounds read low 0.987 | S. cerevisiae deletion strains, locus YNL153C, strain GIM3, active compounds read low 1.01 | S. cerevisiae deletion strains, locus YNL183C, strain NPR1, active compounds read low 0.972 | S. cerevisiae deletion strains, locus YNL209W, strain ssb2, active compounds read low 0.996 | S. cerevisiae deletion strains, locus YNL233W, strain BNI4, active compounds read low 1.01 | S. cerevisiae deletion strains, locus YNL248C, strain rpa49, active compounds read low 0.997 | S. cerevisiae deletion strains, locus YNL250W, strain rad50, active compounds read low 1 | S. cerevisiae deletion strains, locus YNL271C, strain bni1, active compounds read low 1.02 | S. cerevisiae deletion strains, locus YNL298W, strain CLA4, active compounds read low 1.02 | S. cerevisiae deletion strains, locus YNL307C, strain MCK1, active compounds read low 1.03 | S. cerevisiae deletion strains, locus YNL322C, strain KRE1 (second series), active compounds read low 1 | S. cerevisiae deletion strains, locus YNL322C, strain KRE1, active compounds read low 1 | S. cerevisiae deletion strains, locus YNR049C, strain mso1, active compounds read low 0.996 | S. cerevisiae deletion strains, locus YNR052C, strain pop2, active compounds read low 1.01 | S. cerevisiae deletion strains, locus YOL006C, strain TOP1, active compounds read low 1.03 | S. cerevisiae deletion strains, locus YOL012C, strain htz1 0.875 | S. cerevisiae deletion strains, locus YOL147C, strain pex11, active compounds read low 1 | S. cerevisiae deletion strains, locus YOR001W, strain rrp6, active compounds read low 1.02 | S. cerevisiae deletion strains, locus YOR061W, strain CKA2, active compounds read low 1.01 | S. cerevisiae deletion strains, locus YOR069W, strain VPS5, active compounds read low 0.992 | S. cerevisiae deletion strains, locus YOR070C, strain gyp1, active compounds read low 0.997 | S. cerevisiae deletion strains, locus YOR080W, strain dia2, active compounds read low 1.01 | S. cerevisiae deletion strains, locus YOR083W, strain WHI5, active compounds read low 1 | S. cerevisiae deletion strains, locus YOR106W, strain vam3, active compounds read low 1.03 | S. cerevisiae deletion strains, locus YOR136W, strain idh2, active compounds read low 1.02 | S. cerevisiae deletion strains, locus YOR144C, strain elg1, active compounds read low 1.02 | S. cerevisiae deletion strains, locus YOR184W, strain ser1, active compounds read low 1.03 | S. cerevisiae deletion strains, locus YOR231W, strain MKK1, active compounds read low 1.03 | S. cerevisiae deletion strains, locus YOR265W, strain rbl2, active compounds read low 1.02 | S. cerevisiae deletion strains, locus YOR270C, strain vph1, active compounds read low 0.991 | S. cerevisiae deletion strains, locus YOR290C, strain snf2, active compounds read low 0.99 | S. cerevisiae deletion strains, locus YOR316C, strain cot1, active compounds read low 1.01 | S. cerevisiae deletion strains, locus YPL051W, strain arl3, active compounds read low 0.997 | S. cerevisiae deletion strains, locus YPL055C, strain LGE1, active compounds read low 0.999 | S. cerevisiae deletion strains, locus YPL078C, strain atp4, active compounds read low 1.02 | S. cerevisiae deletion strains, locus YPL106C, strain sse1, active compounds read low 0.988 | S. cerevisiae deletion strains, locus YPL240C, strain hsp82, active compounds read low 1.02 | S. cerevisiae deletion strains, locus YPL241C, strain CIN2, active compounds read low 0.995 | S. cerevisiae deletion strains, locus YPL256C, strain CLN2, active compounds read low 1.01 | S. cerevisiae deletion strains, locus YPR119W, strain clb2, active compounds read low 1.01 | S. cerevisiae deletion strains, locus YPR141C, strain kar3, active compounds read low 1.01 | S. cerevisiae deletion strains, locus YPR163C, strain tif3, active compounds read low 1.02 | S. cerevisiae deletion strains, locus YPR167C, strain met16, active compounds read low 1.02 | S. cerevisiae deletion strains, strain wtn01, active compounds read low 1.03 | S. cerevisiae strains, strain wild type, active compounds read low 0.98
